Compound activity as filed in PubChem.
The list is not random: actives were taken first. Their share in the collection is about 27%.
CYP2C19 inh = inhibitors of human CYP2C19; 96,000 compounds, 21% hits; inhibition, % at 5 µM; P33261; AID 778; CYP2C19 Supersomes, luciferin-H EGE luminescence, 30 min;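 active = CYP2C19 inhibition above a set limit at 5 µM in the primary screen, cut at about 50% in these data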;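 note: plate controls were negative control wells for no effect and 2.5 mM tranylcypromine positive control for full effect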
Target sequence (P33261 whole entry, looked up): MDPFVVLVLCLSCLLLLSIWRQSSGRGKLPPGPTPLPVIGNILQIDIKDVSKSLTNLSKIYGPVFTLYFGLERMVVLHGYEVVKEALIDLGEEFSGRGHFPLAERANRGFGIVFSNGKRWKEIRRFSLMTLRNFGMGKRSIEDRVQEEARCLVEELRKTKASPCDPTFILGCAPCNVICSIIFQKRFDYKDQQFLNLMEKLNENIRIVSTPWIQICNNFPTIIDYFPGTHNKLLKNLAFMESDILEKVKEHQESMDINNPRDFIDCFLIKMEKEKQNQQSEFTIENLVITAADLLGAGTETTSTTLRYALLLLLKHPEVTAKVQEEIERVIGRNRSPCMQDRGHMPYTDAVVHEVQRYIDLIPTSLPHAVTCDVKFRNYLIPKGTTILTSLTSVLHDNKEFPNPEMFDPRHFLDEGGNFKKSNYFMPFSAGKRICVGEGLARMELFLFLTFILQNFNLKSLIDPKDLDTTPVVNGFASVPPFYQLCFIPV
CYP2C9 activ = CYP2C9 (human) activation; P11712; AID 1024; activation factor at 5 µM; 96,000 compounds, 1.4% hits; recombinant CYP2C9, luciferin-H conversion, luminescence; hits give high values; factor 1 = untreated enzyme, 0 = blocked;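 active = activation factor of 2 or more for CYP2C9 at a 5 µM dose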;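 note: 0 = sulfaphenazole-blocked wells and 1 = vehicle-only wells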
Cav3 T inh = blocks human Cav3.2 T-type calcium channel | O95180 | Cav3.2-expressing cells, Fluo-4 calcium fluorescence FDSS; hits give low values | B-score at 10 µM | 100,000 compounds, 4% hits | AID 449739;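 active = single-dose well whose peak fluorescence ratio is a statistical outlier from its plate by either plate-standardised score or position-corrected B-score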
CYP2C19 activ = cytochrome P450 2C19 (human) activation; P33261; recombinant CYP2C19, luciferin-H EGE luminescence; hits give high values; 0 = fully inhibited enzyme, 1 = untreated enzyme; activation factor at 5 µM; 96,000 tested, under 10 active; AID 1025;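 active = activation factor of at least 2 at 5 µM in the primary screen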;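 note: 0 = wells with 2.5 mM tranylcypromine and 1 = vehicle-only wells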
CYP2C9 inh = human CYP2C9 inhibition | P11712 | CYP2C9 Supersomes, luciferin-H conversion, luminescence | inhibition, % at 5 µM | 96,000 compounds, 20% hits;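 active = blocking of liver enzyme CYP2C9 beyond about 50% at 5 µM, limit read from the data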
The depositor's hits bear a star; nt = no result shown.

SMILES	CYP2C19 inh	CYP2C9 activ	Cav3 T inh	CYP2C19 activ	CYP2C9 inh
CCOC(=O)c1ccc(N2C(=O)CC(N(C)CCc3ccc(OC)c(OC)c3)C2=O)cc1 (centres undefined)	73*	0.4	0.27	0.3	55*
COc1ccc(F)c(C2C(C#N)=C(N)Oc3n[nH]c(C(C)(C)C)c32)c1 (centres undefined)	70*	0.6	0.018	0.3	42
CC(=O)Nc1cccc(C(=O)N2CCN(Cc3ccccc3)CC2)c1	96*	0.9	1.1	0	13
Cc1ccc(C(=O)CC2(O)C(=O)N(CN3CCOCC3)c3ccccc32)cc1 (centres undefined)	54*	0.9	0.19	0.5	8
COc1ccccc1N1CCN(C(=O)c2ccc3c(=O)n(Cc4ccco4)c(=S)[nH]c3c2)CC1	25	0.6	-3.9	0.8	42
Cc1ccc(Oc2ccc(/C=N/O)cn2)cc1	8	0.9	0.68	0.9	13
COc1ccc2c(C)cc(SCC(=O)N3CCOCC3)nc2c1	68*	0.6	0.0031	0.3	35
Cc1ccc(C(=O)COC(=O)c2cc(Cl)nc3ccccc23)cc1C	21	2*	-2	0.8	-104
CCC(NC(=S)NCc1ccccc1)C(=O)O (centres undefined)	54*	0.9	0.82	0.5	12
CC/C(=C\C(=O)c1ccncc1)Nc1ccc(O)cc1	87*	0.6	0.28	0.1	41
O=C(O)Cn1c(-c2cscn2)nc2ccccc21	-18	1.2	1.1	1.2	-17
CCN(CC)C(=O)c1cnn(-c2ccccc2)c1NC(=O)c1cccs1	nt	nt	0.56	nt	nt
CCCN(Cc1cc2cc(OC)ccc2[nH]c1=O)C(=O)c1ccncc1	68*	0.5	-0.19	0.3	46
O=S(=O)(Nc1cccc2cn[nH]c12)c1ccc(F)cc1	82*	0.7	-0.54	0.2	28
Cc1nn(-c2ccccc2)c(C)c1/C=N/NC(=O)c1cc(-c2ccc(Br)s2)[nH]n1	77*	0.2	-3	0.2	84*
CC(C)CNC(=O)C1CCN(c2ccc(S(=O)(=O)N3CCOCC3)cc2)CC1	-14	0.7	0.58	1.1	28
O=C(Nc1cc(C(F)(F)F)ccc1N1CCOCC1)c1cccnc1Cl	34	0.9	0.082	0.7	9
CCc1cc2c(NCCC(=O)O)ncnc2s1	12	0.9	0.41	0.9	12
CCCCOC(=O)Nc1cc(OC)c(Cl)cc1OC	98*	0.4	-2.5*	0	61*
COC(=O)C1=C(C(=O)c2ccc(C)cc2)C(c2ccc(OC)c(OC)c2)n2nnnc2N1 (centres undefined)	-9	1.2	1.5	1.1	-23
C#CCOCCOCCOCCNc1nc(N2CCN(C(=O)[C@H](CCCCN)n3cc(C(N)CO)nn3)CC2)nc(N2CCN(C(=O)[C@H](CCC(=O)O)n3cc(C(N)Cc4ccc(O)cc4)nn3)CC2)n1 (some centres undefined)	nt	nt	-0.2	nt	nt
COc1cc(NS(=O)(=O)c2ccc(C)c(C)c2)c(OC)cc1Cl	100*	0.1	-6.6*	0	95*
Cc1ccc2nc(NC(=O)C3CCCN(S(=O)(=O)c4cnc[nH]4)C3)sc2c1 (centres undefined)	26	0.5	-0.012	0.7	51*
O=C(c1c(F)cccc1F)N(Cc1ccccn1)C1CCCC1	10	0.9	0.68	0.9	12
CC1CC(C)CN(CCCNC(=O)CCNC(=O)Cn2ccc3ccccc3c2=O)C1 (centres undefined)	8	1	-0.79	0.9	-1
SMILES	CYP2C19 inh	CYP2C9 activ	Cav3 T inh	CYP2C19 activ	CYP2C9 inh
COc1ccccc1CNC(=O)c1ccc(CNc2c(N3CCCC3)c(=O)c2=O)cc1	-1	1	0.79	1	-5
Cc1ccccc1CSCCNC(=O)CCSc1ccccc1	37	0.2	-6.1*	0.6	76*
Cc1c(C(=O)Nc2ccc3c(c2)OCO3)sc2nc(-c3ccccc3)cn12	1	0.6	-0.44	1	41
CNC(=S)NNC(=O)c1cccc(C(F)(F)F)c1	-4	1.1	nt	1	-9
O=S(=O)(c1ccc(F)c2ccccc12)N1CCCCC1	21	4.7*	-1.2	0.8	-367
CC(C)(C)C1=C(C#N)C(c2ccc3c(c2)OCO3)C(C#N)=C(N)O1 (centres undefined)	89*	0.1	-0.72	0.1	90*
O=C(CSc1nc(-c2ccccc2)c(-c2ccccc2)[nH]1)Nc1nccs1	-14	1	-2.1	1.1	-3
COc1cc(NC(=O)C2CCCCC2)c(OC)cc1NC(=O)c1ccco1	62*	0.5	0.22	0.4	47
CCOC(=O)c1[nH]c2ccc(F)cc2c1NC(=O)C(C)N1CCc2cc(OC)c(OC)cc2C1 (centres undefined)	91*	0	0.13	0.1	98*
O=S(=O)(Cc1ccc(Cl)cc1)N1CCN(Cc2ccccc2)CC1	30	0.9	0.18	0.7	12
Cc1ccc2nc(-c3ccc(O)cc3)c(Nc3ccc4c(c3)OCCO4)n2c1	42	0.5	-0.17	0.6	47
CCC(OC(=O)C(NC(=O)c1ccccc1)c1ccccc1)C(=O)Nc1cc(C)on1 (centres undefined)	28	0.7	-2	0.7	32
O=C(N/N=C/c1cccn1-c1ccc([N+](=O)[O-])cc1)C(O)c1ccccc1 (centres undefined)	16	1	-0.28	0.8	-2
CC(C)CC(=O)N1CCN(Cc2cccc(F)c2)CC1	59*	1	0.28	0.4	-4
N#C[C@H]1[C@H](c2ccccc2)[C@](C#N)(C(=O)c2ccccc2)[C@@H]2C=Cc3ccccc3N21	20	0.7	nt	0.8	33
c1ccc(-c2ccc(Oc3cc(N4CCOCC4)nc(-c4ccccc4)n3)cc2)cc1	-1	0.8	-0.8	1	16
CS(=O)(=O)N(Cc1ccc(Cl)cc1)c1ccc(C(=O)Nc2cccnc2)cc1	95*	0.2	-0.49	0	84*
CC(C)n1c(SCCCc2ccccc2)nc2c1c(=O)[nH]c(=O)n2C	24	0.8	-1	0.8	21
Cc1nn(Cc2ccccc2Cl)c(C)c1C(=O)NC1=NCCS1	66*	0.6	-0.18	0.3	42
O=C(COC(=O)c1ccccn1)c1ccc(Br)cc1	57*	0.9	-0.24	0.4	13
CCN(CC)S(=O)(=O)c1csc(C(=O)NC2CCCCC2)c1	2	0.4	0.33	1	62*
CCOC(=O)CNC(=O)CNC(=O)Cn1ccc2ccccc2c1=O	-6	1.1	-0.1	1.1	-7
Cc1cccc(-c2csc(NC(=O)c3cnccn3)c2C(=O)OC(C)C)c1	30	0.5	0.19	0.7	50*
